Not all results are given here.
CYP2C19 act: cytochrome P450 2C19 (human) activation. P33261. recombinant CYP2C19, luciferin-H EGE luminescence; hits give high values; 0 = fully inhibited enzyme, 1 = untreated enzyme. activation factor at 5 µM. 96,000 tested, under 10 active. AID 1025;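 active = activation factor of at least 2 at 5 µM in the primary screen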;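 also: 0 = wells with 2.5 mM tranylcypromine and 1 = vehicle-only wells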
CYP2C9 inhib: blocks human cytochrome P450 2C9; P11712; CYP2C9 Supersomes, luciferin-H conversion, luminescence; inhibition, % at 5 µM; 20% of 96,000 active; AID 777;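 active = blocking of liver enzyme CYP2C9 beyond about 50% at 5 µM, limit read from the data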
Target sequence (P11712 whole entry, looked up): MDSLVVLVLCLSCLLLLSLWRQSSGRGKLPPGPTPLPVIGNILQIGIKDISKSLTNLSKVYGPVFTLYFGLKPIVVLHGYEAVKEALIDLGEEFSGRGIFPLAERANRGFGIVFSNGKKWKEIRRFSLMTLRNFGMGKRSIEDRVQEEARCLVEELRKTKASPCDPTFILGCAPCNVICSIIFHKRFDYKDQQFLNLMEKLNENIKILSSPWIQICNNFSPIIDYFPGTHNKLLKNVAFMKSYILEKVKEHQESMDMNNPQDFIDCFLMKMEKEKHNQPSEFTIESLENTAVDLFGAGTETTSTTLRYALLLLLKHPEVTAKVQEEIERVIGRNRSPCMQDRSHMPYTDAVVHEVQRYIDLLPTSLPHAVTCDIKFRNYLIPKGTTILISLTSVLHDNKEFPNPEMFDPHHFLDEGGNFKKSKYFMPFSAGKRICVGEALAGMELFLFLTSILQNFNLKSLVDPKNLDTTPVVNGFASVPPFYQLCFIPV
sEH inh: soluble epoxide hydrolase (human) inhibition; 0.34% of 91,000 active; P34913; inhibition, % at 2 µM; recombinant human sEH enzymatic activity assay; AID 707; in the data active = inhibition above about 80%
CYP2C9 act: CYP2C9 (human) activation; P11712; recombinant CYP2C9, luciferin-H conversion, luminescence; hits give high values; factor 1 = untreated enzyme, 0 = blocked; activation factor at 5 µM; 1.4% of 96,000 active;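 active = activation factor of 2 or more for CYP2C9 at a 5 µM dose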;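 also: 0 = sulfaphenazole-blocked wells and 1 = vehicle-only wells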
CYP2C19 inhib: inhibitors of human CYP2C19 | P33261 | CYP2C19 Supersomes, luciferin-H EGE luminescence, 30 min | inhibition, % at 5 µM | 21% of 96,000 active | AID 778;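 active = CYP2C19 inhibition above a set limit at 5 µM in the primary screen, cut at about 50% in these data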;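 also: plate controls were negative control wells for no effect and 2.5 mM tranylcypromine positive control for full effect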
sEH act: increases human soluble epoxide hydrolase activity; purified human sEH enzymatic activity, activator screen; activation, % at 2 µM; 0.04% of 91,000 active; in the data active = activation above about 37%
The depositor's hits bear a star; x = not tested or not shown.

SMILES	CYP2C19 act	CYP2C9 inhib	sEH inh	CYP2C9 act	CYP2C19 inhib	sEH act
Cc1ccc(CCNS(=O)(=O)c2cnc[nH]2)cc1	0.3	98.0*	x	0	73.3*	x
CC(C)CCn1c(=O)c2ccccc2n2c(CN(C)Cc3ccccc3)nnc12	0.7	26.5	-4.5	0.7	34.7	3.7
Cc1cc2oc(=O)cc(COC(=O)c3n[nH]c4ccccc34)c2cc1C	0.9	76.3*	5.0	0.2	13.6	-2.4
O=C(NCc1nc2ccccc2[nH]1)c1ccc(S(=O)(=O)N2CCOCC2)cc1	0.8	30.9	-3.7	0.7	19.7	3.3
Cc1nc2ccccc2c(=O)n1NC(=O)Cc1ccccc1	x	x	-0.8	x	x	6.4
Cn1c(=O)oc2cc(S(=O)(=O)Nc3cccc4c3CCCC4)ccc21	0.3	-141.9	x	2.4*	65.7*	x
COc1cc(C2C3=C(CC(C)(C)CC3=O)N(C)C(=O)N2C)cc(OC)c1OC (centres undefined)	1.1	30.8	4.1	0.7	-7.0	-2.9
O=C1c2ccccc2C(Nc2ccc(S(=O)(=O)N3CCCCCC3)cc2)N1Cc1ccco1 (centres undefined)	0.6	97.0*	-12.9	0	36.5	11.9
Cc1ccc(NS(=O)(=O)c2ccc(C)c(C(=O)N3CCN(C)CC3)c2)cc1	0.9	1.4	-2.8	1	14.4	2.3
O=C(CSc1nnc(-c2ccc(Cl)cc2Cl)n1C1CCCCC1)N1CCCC1	0.6	37.8	-12.3	0.6	39.4	11.5
CCn1c2ccccc2c2cc(/C=N/n3cnnc3)ccc21	0	74.3*	-19.0	0.3	97.1*	18.5
COc1ccc(C(=O)Nc2cccc(C(=O)N3CCN(C)CC3)c2)cc1	0.9	15.6	0.6	0.8	14.9	3.2
Cc1cc(C)nc(NC(=O)c2cccc(Cl)c2)n1	0.9	2.0	0.7	1	5.3	2.9
CN(C(=O)Cc1ccccc1)n1cnnc1	x	x	5.3	x	x	-5.4
O=C(COc1ccc(Cl)cc1)NNC(=O)C(=O)N1CCCCC1	0.9	-0.5	-13.9	1	8.2	18.8
CCOC(=O)N1CCN(C(=O)CN(Cc2ccccc2)S(=O)(=O)c2ccc(OC)c(C)c2)CC1	0.4	26.7	-7.5	0.7	64.1*	8.1
COc1cc(OC)c(-c2nn3c(-c4cccnc4)nnc3s2)cc1OC	0.9	26.3	x	0.7	13.7	x
COc1ccc(CC(=O)OCN2C(=O)c3ccccc3C2=O)cc1	0.5	-14.5	x	1.1	48.0	x
O=C(c1ccc2c(c1)OCO2)N(CC1CCCO1)C1(C(=O)NC2CCCCC2)CCCCC1 (centres undefined)	0.3	71.1*	-6.3	0.3	69.6*	3.9
Cc1cccc(N2CCN(C(=O)CCCOc3ccccc3)CC2)c1C	0.3	80.9*	x	0.2	74.7*	x
CCn1c(SCC#N)nc2c(c1=O)C1(CCCC1)Cc1ccccc1-2	0.4	88.8*	0.3	0.1	59.6*	-0.2
COC(=O)c1ccc(/C=C(\C#N)c2nc3ccccc3s2)cc1	0.8	24.6	13.7	0.8	19.9	-11.2
COc1cc2c(cc1OC)CN(CC(=O)Nc1ccccc1C#N)CC2	0.5	60.3*	-11.2	0.4	54.6*	9.3
CCOc1ccc(-c2nc(C#N)c(NCC3CCCO3)o2)cc1 (centres undefined)	1	7.3	-2.0	0.9	-1.7	0.1
O=C1CN(Cc2ccccc2)C(=NCc2ccco2)S1	0.1	97.2*	6.8	0	90.0*	-6.1
SMILES	CYP2C19 act	CYP2C9 inhib	sEH inh	CYP2C9 act	CYP2C19 inhib	sEH act
COc1ccccc1-c1nnc2sc(-c3cnccn3)nn12	0.3	23.1	13.3	0.8	75.0*	-10.2
O=C(Nc1cnc2sccn2c1=O)c1ccc(Cl)cc1Cl	0.9	-58.5	-1.3	1.6	7.2	-0.8
COC(=O)NC1CSCC1OC(=O)CN1C(=O)c2ccccc2C1=O (centres undefined)	0.7	0.3	x	1	31.8	x
CC(C)n1nnnc1SCC(=O)Nc1ccc2c(c1)OCO2	x	x	6.8	x	x	-3.7
CCn1nc(C)c(NC(=O)c2cc(Br)ccc2Cl)c1C	1.1	-19.5	x	1.2	-5.1	x
N#CC1=C(SCC(=O)c2cc3ccccc3oc2=O)NC(=O)C(C#N)C12CCCC2 (centres undefined)	0.5	88.4*	8.6	0.1	52.0*	-9.5
COc1ccc(-n2cc(C(=O)c3cc4ccccc4oc3=O)c(C(C)=O)n2)cc1	1.1	-4.5	2.3	1	-14.2	-2.6
COc1ccc(N(CC(=O)NCCSC(C)(C)C)S(C)(=O)=O)c(OC)c1	1	-1.8	-12.0	1	4.0	11.2
COc1ccc(-c2nnc(SCC(=O)N3CCC(Cc4ccccc4)CC3)o2)cc1OC	0.1	64.7*	11.1	0.4	93.4*	-9.9
COC(=O)C1CCN(S(=O)(=O)c2cn(C)c(=O)n(C)c2=O)CC1	1.1	-9.8	-16.2	1.1	-13.0	14.4
Cc1cccc(NC(=O)CSc2nnc(CCC(=O)Nc3ccc(C)c(Cl)c3)n2C)c1	1	-18.8	17.4	1.2	-4.0	-17.3
Clc1ccc(C2Nc3ccccc3-n3cccc32)cc1 (centres undefined)	1.1	-2.6	-13.1	1	-10.7	12.8
CC(C)CCn1c(CN2CCN(Cc3ccccc3)CC2)nc2c1c(=O)[nH]c(=O)n2C	0.9	24.6	x	0.8	13.6	x
Cc1ccnc(NS(=O)(=O)c2ccc(NC(=O)C34CC5CC(CC(C5)C3)C4)cc2)n1	1	12.5	2.9	0.9	-4.3	-3.8
CC(=O)Nc1ccc(Oc2ncccn2)cc1	1.1	-10.5	22.2	1.1	-13.8	-22.4
COc1ccc(C(=O)CSc2nnc(CNc3nc(-c4ccccc4)cs3)n2C)cc1	0.4	61.5*	-8.3	0.4	63.8*	8.6
COc1ccc(OC)c(C2NC(=O)NC(C)=C2C(=O)Nc2ccc(C)cc2)c1 (centres undefined)	0.7	20.3	x	0.8	32.5	x
Cc1nnc(NC(=O)CSc2cn(Cc3ccccc3)c3ccccc23)s1	1	-8.9	2.9	1.1	-1.3	-0.7
Cn1c(C(=O)Nc2ccccc2)cc2sccc21	0.8	17.1	-5.0	0.8	17.5	4.4
COc1cccc(C2NC(=O)c3sc(=S)n(-c4ccccc4)c3N2)c1 (centres undefined)	0.4	88.1*	-0.6	0.1	56.9*	-3.7
Cn1ccnc1SCC(=O)c1ccc(Br)cc1	0.1	15.4	12.4	0.8	93.0*	-13.9
COc1ccc(C(=O)Cn2c(C(=O)/C=C/c3ccccc3)nc3ccccc32)cc1	1.2	9.0	-7.5	0.9	-20.2	6.6
Cc1cc(=O)n2[nH]cc(C(=O)O)c2n1	x	x	-19.3	x	x	20.2
O=C(Nc1ccccc1[N+](=O)[O-])C1=C(O)CCn2c1nc1ccccc12	1	31.2	4.8	0.7	2.3	-2.0

Screening results: PubChem, several laboratories
